According to PubChem BioAssay (NCI):
The panel holds about 79,000 compounds, 15% with a hit somewhere; the sample as a whole holds those more often. The source made the active and inactive calls. No stated cut-off is given here; in the data, active means growth inhibition above about 70%; inactive means the rest.

Assays:
[1] = NCI Yeast Anticancer Drug Screen. Data for the rad50 strain (AID 155);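 further: 0% = growth of vehicle-only cultures of the same strain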; settings: S. cerevisiae rad50 strain growth inhibition, hits give high values
Summary of the method: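 Compounds were tested on a yeast strain with an engineered DNA damage repair alteration; the reported value is growth inhibition normalised to vehicle treatment.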

[2] = NCI Yeast Anticancer Drug Screen. Data for the mec2-1 strain (AID 157); settings: S. cerevisiae mec2-1 strain, hits give high values
Summary of the method: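 Yeast mec2-1 mutant treated with compound. Readout: growth inhibition vs vehicle controls.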

[3] = NCI Yeast Anticancer Drug Screen. Data for the sgs1 mgt1 strain (AID 161);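 further: 0% = growth of cultures given vehicle only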; settings: S. cerevisiae sgs1 mgt1 strain, hits give high values
Summary of the method: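 Inhibition of yeast growth, normalised to vehicle-treated controls, is reported for a strain bearing genetic alterations in DNA damage repair.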

[4] = NCI Yeast Anticancer Drug Screen. Data for the cln2 rad14 strain (AID 165);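 further: 0% = growth equal to vehicle treated cultures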; settings: S. cerevisiae cln2 rad14 strain, hits give high values
Summary of the method: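 cln2 rad14 yeast strain; compound exposure; growth inhibition read vs vehicle controls.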

[5] = NCI Yeast Anticancer Drug Screen. Data for the bub3 strain (AID 167); settings: S. cerevisiae bub3 mutant strain, hits give high values
Summary of the method: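 Growth of a checkpoint-deficient yeast mutant is measured after compound exposure. Values represent inhibition relative to vehicle.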

[6] = NCI Yeast Anticancer Drug Screen. Data for the mlh1 rad18 strain (AID 175); settings: S. cerevisiae mlh1 rad18 strain growth inhibition, hits give high values
Summary of the method: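 Yeast w/ defined DNA-repair lesions; compound exposure; growth vs vehicle controls → % inhibition.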

[7] = at 5.0 µM (retest, dose inferred, filed as 0.5)
[8] = at 50.0 µM (retest, dose inferred, filed as 5.0)

Measured: growth inhibition

ClC1(c2ccccc2)c2ccccc2-c2ccccc21
active: [1]; [8] 98% | [1]; at 50.0 µM 92.2% | [2]; [8] 99% | [2]; at 50.0 µM 95.6% | [3]; [8] 98% | [3]; at 50.0 µM 83.9% | [4]; [8] 92% | [5]; [8] 98% | [5]; at 50.0 µM 95.8% | [6]; [8] 94% | [6]; at 50.0 µM 97.1%
inactive: [1]; [7] -26% | [2]; [7] 4% | [3]; [7] -6% | [4]; [7] -1% | [4]; at 50.0 µM 8.7% | [5]; [7] 4% | [6]; [7] 0%

COc1ccc(NC2Oc3cc4c(cc3C(c3cccc(OC)c3OC)C2C)OCO4)cc1 (centres undefined)
inactive: [1]; [7] -24% | [1]; [8] 17% | [1]; at 50.0 µM 48% | [2]; [7] -13% | [2]; [8] -15% | [2]; at 50.0 µM 49.5% | [3]; [7] -6% | [3]; [8] -1% | [3]; at 50.0 µM 47.9% | [4]; [7] -10% | [4]; [8] 12% | [4]; at 50.0 µM 41.1% | [5]; [7] -32% | [5]; [8] 13% | [5]; at 50.0 µM 65.3% | [6]; [7] -19% | [6]; [8] 9%
active: [6]; at 50.0 µM 71.3%

C#CCNC(C)(C)C
inactive: [1]; [7] 1% | [1]; [8] 4% | [2]; [7] -5% | [2]; [8] 1% | [3]; [7] -2% | [3]; [8] -3% | [4]; [7] -3% | [4]; [8] 2% | [5]; [7] 3% | [5]; [8] -2% | [6]; [7] -1% | [6]; [8] 1%
active: [1]; at 50.0 µM 98.5% | [2]; at 50.0 µM 99.4% | [3]; at 50.0 µM 86% | [4]; at 50.0 µM 98.7% | [5]; at 50.0 µM 99.7% | [6]; at 50.0 µM 99.1%

[O-]/[N+]1=[N+](\[O-])c2ccccc2CCc2ccccc21
inactive: [1]; [7] -1% | [1]; [8] -4% | [1]; at 50.0 µM 3.8% | [2]; [7] -1% | [2]; [8] 1% | [2]; at 50.0 µM -4.65% | [3]; [7] 4% | [3]; [8] 1% | [3]; at 50.0 µM 40.1% | [4]; [7] -1% | [4]; [8] -4% | [4]; at 50.0 µM 1% | [5]; [7] -1% | [5]; [8] 0% | [5]; at 50.0 µM 15.4% | [6]; [7] -3% | [6]; [8] 3% | [6]; at 50.0 µM 1.6%

C=CCCCN1C(=O)C2C3c4ccccc4C(C=O)(c4ccccc43)C2C1=O (centres undefined)
inactive: [1]; [7] 29% | [1]; [8] 25% | [1]; at 50.0 µM 32.1% | [2]; [7] 8% | [2]; [8] 20% | [2]; at 50.0 µM 30.7% | [3]; [7] 0% | [3]; [8] 23% | [3]; at 50.0 µM 27.9% | [4]; [7] 16% | [4]; [8] 12% | [4]; at 50.0 µM 29.6% | [5]; [7] 26% | [5]; [8] 17% | [5]; at 50.0 µM 4.65% | [6]; [7] 27% | [6]; [8] 35% | [6]; at 50.0 µM 3.25%

O=C1c2c(Br)sc(Br)c2[C@@H](NC(=O)C(F)(F)F)C1Br (some centres undefined)
inactive: [1]; [7] 8% | [2]; [7] 3% | [3]; [7] 19% | [4]; [7] -1% | [4]; at 50.0 µM 28.1% | [5]; [7] -3% | [6]; [7] 17%
active: [1]; [8] 99% | [1]; at 50.0 µM 89.3% | [2]; [8] 97% | [2]; at 50.0 µM 81.2% | [3]; [8] 99% | [3]; at 50.0 µM 97% | [4]; [8] 93% | [5]; [8] 94% | [5]; at 50.0 µM 80% | [6]; [8] 99% | [6]; at 50.0 µM 91.8%

COC(=O)/C=C(\C)Nc1ccc(Cc2ccc(Br)cc2)cc1
inactive: [1]; [7] -4% | [2]; [7] -13% | [3]; [7] -8% | [4]; [7] 0% | [5]; [7] -5% | [6]; [7] -4%
active: [1]; [8] 98% | [1]; at 50.0 µM 97.5% | [2]; [8] 99% | [2]; at 50.0 µM 96.8% | [3]; [8] 99% | [3]; at 50.0 µM 97.8% | [4]; [8] 99% | [4]; at 50.0 µM 92.9% | [5]; [8] 98% | [5]; at 50.0 µM 94% | [6]; [8] 99% | [6]; at 50.0 µM 98%

Cc1ccccc1C(=N)c1ccccc1Cc1cccc2ccccc12
inactive: [1]; [7] 9% | [2]; [7] -10% | [3]; [7] -1% | [4]; [7] -11% | [5]; [7] -9% | [6]; [7] 0%
active: [1]; [8] 93% | [1]; at 50.0 µM 92.5% | [2]; [8] 91% | [2]; at 50.0 µM 88.5% | [3]; [8] 92% | [3]; at 50.0 µM 93.2% | [4]; [8] 87% | [4]; at 50.0 µM 78.9% | [5]; [8] 93% | [5]; at 50.0 µM 88.4% | [6]; [8] 91% | [6]; at 50.0 µM 91.2%

CCCCCCCCCCCC(=O)OCCN(CC)CC
active: [1]; [8] 99% | [1]; at 50.0 µM 95.8% | [2]; [8] 99% | [2]; at 50.0 µM 98.6% | [3]; [8] 99% | [4]; [8] 99% | [4]; at 50.0 µM 97.9% | [5]; [8] 98% | [5]; at 50.0 µM 93.2% | [6]; [8] 99% | [6]; at 50.0 µM 98%
inactive: [1]; [7] 3% | [2]; [7] -1% | [3]; [7] 4% | [3]; at 50.0 µM 65.5% | [4]; [7] 0% | [5]; [7] -3% | [6]; [7] -2%

Cn1sc2ccccc2c1=S
inactive: [1]; [7] -112% | [2]; [7] -39% | [3]; [7] -47% | [4]; [7] -78% | [5]; [7] -49% | [6]; [7] -95%
active: [1]; [8] 98% | [1]; at 50.0 µM 99.6% | [2]; [8] 99% | [2]; at 50.0 µM 99.8% | [3]; [8] 99% | [3]; at 50.0 µM 99.7% | [4]; [8] 98% | [4]; at 50.0 µM 99.5% | [5]; [8] 98% | [5]; at 50.0 µM 99.5% | [6]; [8] 98% | [6]; at 50.0 µM 99.7%

C=C(CSCCCCCCCCCCCC)C(=O)O
active: [1]; [7] 98% | [1]; [8] 97% | [1]; at 50.0 µM 98.5% | [2]; [7] 99% | [2]; [8] 98% | [2]; at 50.0 µM 98.9% | [3]; [7] 98% | [3]; [8] 97% | [3]; at 50.0 µM 98.5% | [4]; [7] 98% | [4]; [8] 96% | [4]; at 50.0 µM 94.3% | [5]; [7] 98% | [5]; [8] 96% | [5]; at 50.0 µM 99.3% | [6]; [7] 99% | [6]; [8] 97% | [6]; at 50.0 µM 96.7%

O=C(C[n+]1ccccc1)N=N/C(C(=O)Nc1c(Cl)c(O)c2ccccc2c1O)=C1/C(=O)Oc2cc(O)ccc2C1=O
inactive: [1]; [7] 15% | [2]; [7] 23% | [3]; [7] 19% | [4]; [7] -15% | [4]; at 50.0 µM 68.5% | [5]; [7] 24% | [6]; [7] 27%
active: [1]; [8] 98% | [1]; at 50.0 µM 97.3% | [2]; [8] 98% | [2]; at 50.0 µM 95.8% | [3]; [8] 98% | [3]; at 50.0 µM 93% | [4]; [8] 96% | [5]; [8] 98% | [5]; at 50.0 µM 90.8% | [6]; [8] 97% | [6]; at 50.0 µM 94.6%

COC(=O)C1c2cc3c(c(O)c2CCC1(C)O)C(=O)c1c(O)cc2c(c1C3=O)OC1OC2(C)C(O)C(N(C)C)C1O (centres undefined)
active: [1]; at 50.0 µM 91.9% | [2]; at 50.0 µM 86.3% | [3]; at 50.0 µM 92.6% | [4]; [8] 73% | [5]; [7] 72% | [5]; [8] 90% | [5]; at 50.0 µM 83.8% | [6]; [8] 98% | [6]; at 50.0 µM 93%
inactive: [1]; [7] 19% | [1]; [8] 63% | [2]; [7] 28% | [2]; [8] 59% | [3]; [7] 12% | [3]; [8] 58% | [4]; [7] 15% | [4]; at 50.0 µM 69.3% | [6]; [7] 36%
